From article PMC7819943, “Rice protein-binding microarrays: a tool to detect cis-acting elements near promoter regions in rice”
The full ranking holds about 39,000 sequences; the median of “fluorescence intensity (a.u.)” is about 4,300, and the highest 2% start at about 39,000. The sample holds the highest values, similar sequences and a random draw of the others, so the mix is not that of the screen.

molecular target: T1, OsSMF1 (Oryza sativa, UniProt Q6ZLB0 1-436); assay: protein-binding microarray (RPBM); PBS, 2% BSA, 51.3 ng/ul salmon testes DNA, 50 uM zinc acetate, 200 nM TF, 25 C, 1 h; high values mean tight binding; settings: protein: recombinant; tags: N-terminal polyhistidine and DsRed monomer fusion (pET32a); chain copies: 2; label: CyDye5-dUTP incorporated in the synthesized complementary strand; 3' TTTTT single-stranded linker to array surface; dsDNA, one strand shown
T1 sequence: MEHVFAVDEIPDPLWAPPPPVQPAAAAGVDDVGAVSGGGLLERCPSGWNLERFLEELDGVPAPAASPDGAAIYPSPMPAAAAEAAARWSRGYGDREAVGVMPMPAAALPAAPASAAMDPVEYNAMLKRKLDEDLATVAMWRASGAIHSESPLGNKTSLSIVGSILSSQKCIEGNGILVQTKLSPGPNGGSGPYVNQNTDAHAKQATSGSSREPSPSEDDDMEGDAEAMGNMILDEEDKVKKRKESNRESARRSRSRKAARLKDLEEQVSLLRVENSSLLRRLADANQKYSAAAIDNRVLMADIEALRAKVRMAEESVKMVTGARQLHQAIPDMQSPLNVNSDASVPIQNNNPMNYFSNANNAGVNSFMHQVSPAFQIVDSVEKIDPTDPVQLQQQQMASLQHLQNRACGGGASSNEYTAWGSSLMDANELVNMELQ
How it was run: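 Transcription factors were each fused at the N-terminus to a polyhistidine tag plus DsRed and expressed in E. coli BL21-CodonPlus before Ni–NTA purification. Binding to a double-stranded custom Agilent array was carried out with 200 nM protein at 25 °C for 1 h in PBS, 2% BSA, salmon testes DNA and 50 µM zinc acetate. The binding signal is per-feature fluorescence intensity, in arbitrary units, on an Axon 4000B scanner.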

First: TAAACAGGGCCCTACTGTCATCACGTCGATGTTGAGTTTACGGAGTCACCTAGTGCAG
Second: AAAGGACGGACAGTTTCCTGCGCAAATTCCACGTTCCACCCGGAGTCACCTAGTGCAG
The binding signal of the first is higher: 4070 fluorescence intensity (a.u.) for the first, 3460 fluorescence intensity (a.u.) for the second.

Going from “CCGCACGCGCTCCCTTCACCCACCTCGATCGAGCTCCATGCGGAGTCACCTAGTGCAG” to “ACATGGACTGTGGTGTGGTACACACACGGTATGTCAGAGCCGGAGTCACCTAGTGCAG”, the binding signal falls from 3570 fluorescence intensity (a.u.) to 3220 fluorescence intensity (a.u.).

Going from “GGTTGCCATATTTGCTTGTTATGCCGATGTGGACAAGCTTCGGAGTCACCTAGTGCAG” to “ATATTCCACCAAGCAAAAGCCACATCATGCTGTGCTGTGCCGGAGTCACCTAGTGCAG”, the binding signal rises from 5600 fluorescence intensity (a.u.) to 6050 fluorescence intensity (a.u.).

Going from “TCCTCCCAAAGATAATTCAGCTGATGATATTTCCATATCTCGGAGTCACCTAGTGCAG” to “GCTTTGGGCTATAATTGGGCCATTTGTCGTCAGCTCTTGGCGGAGTCACCTAGTGCAG”, the binding signal rises from 3210 fluorescence intensity (a.u.) to 3230 fluorescence intensity (a.u.).

Compared with “TTCTTCTTGGTGGTGGTGGGGCCTGGAAACTATGTGACTTCGGAGTCACCTAGTGCAG”, “ATATACTATTCTCATCTGTCATACACACATCACATCTTGACGGAGTCACCTAGTGCAG” is higher in binding signal: 4270 fluorescence intensity (a.u.) for the first, 25700 fluorescence intensity (a.u.) for the second.

Compared with “ATACTTGGACTATTCTCTTTCGGAAACTTGACTAGTTACACGGAGTCACCTAGTGCAG”, “ATGTCGAAAGGCCTATATGGGCCAGATGATGTGTCCAGGGCGGAGTCACCTAGTGCAG” is lower in binding signal: 43200 fluorescence intensity (a.u.) for the first, 34600 fluorescence intensity (a.u.) for the second.

Going from “GGAGAGCTCCGGGAAGACGCGCGCTGACGCGGCCTCCCTGCGGAGTCACCTAGTGCAG” to “TCAATGATATTTATGTGTGTGACATGTATGTCGAGTTCGTCGGAGTCACCTAGTGCAG”, the binding signal falls from 8860 fluorescence intensity (a.u.) to 4360 fluorescence intensity (a.u.).

Going from “ATTGATGTGAAGAACAAATAGTCAATATTATTCTGTATATCGGAGTCACCTAGTGCAG” to “ATATTCTGATATGTCAATATTATTGTGTATGATTGATTGTCGGAGTCACCTAGTGCAG”, the binding signal rises from 16900 fluorescence intensity (a.u.) to 46700 fluorescence intensity (a.u.).

Going from “TCTTCTGAATGCTCACAATGACGCCATCCTCATCAGCCGCCGGAGTCACCTAGTGCAG” to “GCCCTCCCTGTCATCCCCGTCACCCATCCTGCCTGCTTTTCGGAGTCACCTAGTGCAG”, the binding signal rises from 4480 fluorescence intensity (a.u.) to 8530 fluorescence intensity (a.u.).

Compared with “AGCTAAAATAAACTTTACCAAATTTTGGCAATGCCAAAATCGGAGTCACCTAGTGCAG”, “ACATTACCAAATTTTAACAATGCCAAAATTTTGGTAAGGTCGGAGTCACCTAGTGCAG” is lower in binding signal: 51800 fluorescence intensity (a.u.) for the first, 3450 fluorescence intensity (a.u.) for the second.

Compared with “ACCAAATTTTAGCAATACCAAAATTTTGGCATAGTTGCCACGGAGTCACCTAGTGCAG”, “AAACGCCAACGCCATACTCCACCTGACCTCACACTCGCACCGGAGTCACCTAGTGCAG” is lower in binding signal: 7010 fluorescence intensity (a.u.) for the first, 3290 fluorescence intensity (a.u.) for the second.

Compared with “CGTCCCTTGGACGTCATCTTCTCCTCACGTGCATTGCCTCCGGAGTCACCTAGTGCAG”, “TAAGATGGAGGAGGCGAGGAGAGTTGCGTAGGATGGAGTGCGGAGTCACCTAGTGCAG” is lower in binding signal: 4360 fluorescence intensity (a.u.) for the first, 3880 fluorescence intensity (a.u.) for the second.

Compared with “TTGCAGCATCACCTGGCGAGGCGTAGCTAGGAGATGCAGACGGAGTCACCTAGTGCAG”, “TTTGGCATACCTGGAGCAGATCAGGCAGCACATGGCGAGGCGGAGTCACCTAGTGCAG” is lower in binding signal: 40100 fluorescence intensity (a.u.) for the first, 25600 fluorescence intensity (a.u.) for the second.

Going from “TTATGAGTTTAGAGGGATGATTAGGATACATGGGAATTTTCGGAGTCACCTAGTGCAG” to “AACCCGGCGTTGGTGAGCTGTTCCATTGTGTCTATAGGCACGGAGTCACCTAGTGCAG”, the binding signal falls from 22200 fluorescence intensity (a.u.) to 3210 fluorescence intensity (a.u.).

First: TACTTAGCTAGCTAATCGCGTTGCTCTTTCTCGTACTATACGGAGTCACCTAGTGCAG
Second: TGGATATGCATGCGTACGTACGTAGCTTACCTATAGCTAGCGGAGTCACCTAGTGCAG
The binding signal of the first is higher: 20400 fluorescence intensity (a.u.) for the first, 3500 fluorescence intensity (a.u.) for the second.

Going from “GATATATATACGCGTTCATCAGCGTACGTTCTTATAGCTACGGAGTCACCTAGTGCAG” to “CACTCCGGCGTGACGGAGCCCTTCCCCGATGTGATGCCTACGGAGTCACCTAGTGCAG”, the binding signal falls from 40100 fluorescence intensity (a.u.) to 32600 fluorescence intensity (a.u.).

Compared with “AGGGGCGGAGGGCAGCGATTTTGGTTGGTAGTAGTACGGGCGGAGTCACCTAGTGCAG”, “CGTTGGCGTCCACCACGGCCACCGCCACGCCGCTCGTGTTCGGAGTCACCTAGTGCAG” is higher in binding signal: 3610 fluorescence intensity (a.u.) for the first, 4420 fluorescence intensity (a.u.) for the second.

First: GTCCCCTGTTGCACTTAGATATTTAACTTTGTTAAGGATTCGGAGTCACCTAGTGCAG
Second: CAGGTACTTAACTTTAGTCCCTGTCTTTAGACACTAATTTCGGAGTCACCTAGTGCAG
The binding signal of the first is lower: 4820 fluorescence intensity (a.u.) for the first, 5100 fluorescence intensity (a.u.) for the second.

Compared with “GACTTAACTTTAGTCCCTGTATTTAGACACTAATTTAGAGCGGAGTCACCTAGTGCAG”, “TCCCCGTCTTTTCCTTCCGCCTCACCAACCTCGTCTCGTCCGGAGTCACCTAGTGCAG” is lower in binding signal: 65500 fluorescence intensity (a.u.) for the first, 3330 fluorescence intensity (a.u.) for the second.

First: TCGTCGATGTCACCGCCACCACCGTCGTCATCGCTGCCTTCGGAGTCACCTAGTGCAG
Second: CGTACGGCACCGAGTTATCGCCGCCAGGTCAGTTGGTTTACGGAGTCACCTAGTGCAG
The binding signal of the first is higher: 3820 fluorescence intensity (a.u.) for the first, 3690 fluorescence intensity (a.u.) for the second.

Compared with “CACTAGCTTGTTATATTTACGTGGCACACTTTGATGAGTACGGAGTCACCTAGTGCAG”, “CACAGGCAGGCCTGCAACATGCGTCACGCAGACTTTGATGCGGAGTCACCTAGTGCAG” is lower in binding signal: 11500 fluorescence intensity (a.u.) for the first, 4140 fluorescence intensity (a.u.) for the second.

“AGCTAGAACGCACAGACTTTAGGCTTTAGGTACGATGATGCGGAGTCACCTAGTGCAG” was tested, and the binding signal was 43300 fluorescence intensity (a.u.).
